# Experimental data reported in PubChem BioAssay (Tox21).
# A number with no mark means an inactive call. Inconclusive results are not listed. Entries that show only a call come without a potency. Calls of active or inactive are those of the source. Unless noted, the call rests on the fitted dose curve.
# Legend:
# [1] = Nuclear factor erythroid 2-related factor 2/antioxidant responsive element (Nrf2/ARE) small molecule agonists: qHTS cell viability counter screen in human keratinocytes (AID 1919968; active means well fitted curve in the direction sought with a large enough effect in the repeat runs; an effect the other way counts as inactive or inconclusive; further: nearly all actives have a fitted effect of over 55% in size; further: potency means the concentration at half of the fitted maximal effect)
# Summary of the method: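 Cells of the KeratinoSens line were plated at 1,500 per well and left for 5 h before compound transfer from DMSO stocks. After a 23 h incubation (37 C, 5% CO2), CellTiter-Fluor was added. Signal was taken as fluorescence intensity 1 h later.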
# [2] = Nuclear factor erythroid 2-related factor 2/antioxidant responsive element (Nrf2/ARE) small molecule agonists: luciferase reporter gene qHTS assay in human keratinocytes (AID 1919969); further: nearly all actives have a fitted effect of over 35% in size
# [3] = molecular target: Gonadotropin-releasing hormone receptor (Homo sapiens) (UniProt P30968); experiment: Human gonadotropin-releasing hormone receptor (GnRHR) small molecule agonists, calcium flux assay in GnRHR-HEK293 cells (AID 1920063); further: nearly all actives have a fitted effect of over 35% in size
# Gonadotropin-releasing hormone receptor (Homo sapiens), sequence (P30968 whole entry, looked up): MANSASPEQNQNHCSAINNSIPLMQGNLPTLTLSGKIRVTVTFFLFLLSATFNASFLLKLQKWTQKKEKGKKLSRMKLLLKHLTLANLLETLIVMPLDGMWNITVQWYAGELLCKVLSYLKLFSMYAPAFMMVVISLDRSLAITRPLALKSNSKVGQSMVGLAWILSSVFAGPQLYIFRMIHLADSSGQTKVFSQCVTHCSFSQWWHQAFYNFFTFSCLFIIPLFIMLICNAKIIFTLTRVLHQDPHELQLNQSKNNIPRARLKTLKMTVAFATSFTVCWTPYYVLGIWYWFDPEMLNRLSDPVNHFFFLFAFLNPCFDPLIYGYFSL
# Summary of the method: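 Compounds dissolved in DMSO are pin-transferred onto dye-loaded GnRHR-HEK293 cells, which were seeded 18 h before at 37 C/5% CO2. Calcium signal is read as fluorescence intensity at 1 s intervals for 3 min.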
# [4] = molecular target: KiSS-1 receptor (Homo sapiens) (UniProt Q969F8); experiment: Human kisspeptin (KISS1R) small molecule agonists, calcium flux assay in KISS1R-HEK293 cells (AID 1920064; active means well fitted curve in the direction sought with a large enough effect in the repeat runs; an effect the other way counts as inactive or inconclusive)
# KiSS-1 receptor (Homo sapiens), sequence (Q969F8 whole entry, looked up): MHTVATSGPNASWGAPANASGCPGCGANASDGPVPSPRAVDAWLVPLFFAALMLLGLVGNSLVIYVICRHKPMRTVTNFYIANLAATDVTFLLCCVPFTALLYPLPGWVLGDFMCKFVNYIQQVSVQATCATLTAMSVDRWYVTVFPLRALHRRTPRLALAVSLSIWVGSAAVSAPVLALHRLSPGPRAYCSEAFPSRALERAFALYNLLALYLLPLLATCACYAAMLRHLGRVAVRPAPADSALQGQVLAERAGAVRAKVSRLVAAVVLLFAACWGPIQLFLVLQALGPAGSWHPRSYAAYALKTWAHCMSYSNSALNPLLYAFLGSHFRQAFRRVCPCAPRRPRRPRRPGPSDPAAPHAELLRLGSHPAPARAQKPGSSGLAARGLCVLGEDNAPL
# Summary of the method: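 Cell line: HEK293, stable human KISS1R. Dye loading 1 h at 37 C after 18 h culture. Read: kinetic fluorescence, 480/540 nm, 3 min at 1 s intervals.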
# [5] = G protein-coupled receptor (GPCR) small molecule agonists, calcium flux assay: HEK293 wild type cell line counter screen (AID 1920065)
# Summary of the method: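 Tox21 10K compounds, 15 concentrations each in triplicate, pin-transferred in DMSO onto dye-loaded cells; kinetic read at 480/540 nm for 3 min, 1 s intervals.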
# [6] = p53 small molecule agonists, cell-based qHTS assay with human liver microsomes (AID 1963577)
# Summary of the method: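 p53RE-bla reporter cells were pre-incubated 5 h at 37 C, then treated with compounds plus human liver microsomes (0.5 mg/mL final) and NADPH (0.5 mg/mL final) for 16 h at 37 C. Beta-lactamase activity was read by LiveBLAzer fluorescence after 2 h at room temperature.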
# [7] = p53 small molecule agonists, cell-based qHTS assay with rat liver microsomes (AID 1963578)
# Summary of the method: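 p53RE-bla cells were exposed to compounds together with rat liver microsomes (0.5 mg/mL final) and NADPH (0.5 mg/mL final) for 16 h at 37 C, then read by LiveBLAzer beta-lactamase fluorescence after 2 h at room temperature.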
# [8] = p53 small molecule agonists, cell-based qHTS assay with human liver microsomes: qHTS cell viability counter screen (AID 1963579); further: nearly all actives have a fitted effect of over 45% in size
# Summary of the method: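 p53RE-bla cells (4,000/well) were pre-incubated 5 h at 37 C, then given compounds in DMSO plus human liver microsomes (0.5 mg/mL final) and NADPH (0.5 mg/mL final) for 16 h at 37 C. Viability was read by CellTiter-Glo luminescence.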
# [9] = molecular target: 5-hydroxytryptamine receptor 2A (Homo sapiens) (UniProt P28223); experiment: 5-hydroxytryptamine receptor 2A (HTR2A) small molecule agonists, cell-based qHTS assay (AID 1963587); further: nearly all actives have a fitted effect of over 30% in size
# 5-hydroxytryptamine receptor 2A (Homo sapiens), sequence (P28223 whole entry, looked up): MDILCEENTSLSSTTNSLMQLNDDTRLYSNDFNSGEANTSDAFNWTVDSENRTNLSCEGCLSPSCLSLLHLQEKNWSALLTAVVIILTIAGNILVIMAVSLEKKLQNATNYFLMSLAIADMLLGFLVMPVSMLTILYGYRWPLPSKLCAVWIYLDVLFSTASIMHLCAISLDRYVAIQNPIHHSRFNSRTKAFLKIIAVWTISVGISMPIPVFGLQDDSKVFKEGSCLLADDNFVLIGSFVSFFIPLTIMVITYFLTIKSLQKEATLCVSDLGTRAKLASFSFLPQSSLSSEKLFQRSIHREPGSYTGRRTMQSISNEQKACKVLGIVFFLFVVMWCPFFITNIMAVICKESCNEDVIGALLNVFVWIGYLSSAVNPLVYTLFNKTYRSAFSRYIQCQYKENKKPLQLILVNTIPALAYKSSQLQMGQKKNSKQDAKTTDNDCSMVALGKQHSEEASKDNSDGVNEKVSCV
# Summary of the method: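 CHO cells stably expressing human HTR2A, plated 18 h, loaded with calcium dye 1 h at 37 C. Agonist mode: compounds added and intracellular calcium fluorescence recorded kinetically for 2 min at 1 sec intervals.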
# [10] = molecular target: Muscarinic acetylcholine receptor M1 (Homo sapiens) (UniProt P11229); experiment: Cholinergic receptor muscarinic 1 (CHRM1) small molecule antagonists, cell-based qHTS assay (AID 1963588); further: nearly all actives have a fitted effect of over 40% in size
# Muscarinic acetylcholine receptor M1 (Homo sapiens), sequence (P11229 whole entry, looked up): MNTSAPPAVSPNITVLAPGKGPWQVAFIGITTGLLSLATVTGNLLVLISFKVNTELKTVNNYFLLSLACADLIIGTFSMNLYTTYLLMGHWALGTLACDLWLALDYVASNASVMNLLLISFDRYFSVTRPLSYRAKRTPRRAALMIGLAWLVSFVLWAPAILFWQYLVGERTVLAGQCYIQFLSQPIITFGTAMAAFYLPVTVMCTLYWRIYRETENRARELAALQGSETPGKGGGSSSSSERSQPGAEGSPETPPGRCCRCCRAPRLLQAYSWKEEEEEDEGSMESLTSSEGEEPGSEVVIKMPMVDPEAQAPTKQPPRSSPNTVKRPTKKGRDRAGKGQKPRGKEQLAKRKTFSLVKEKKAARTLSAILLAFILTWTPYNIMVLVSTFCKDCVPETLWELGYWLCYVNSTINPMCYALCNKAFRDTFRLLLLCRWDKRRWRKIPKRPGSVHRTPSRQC
# Summary of the method: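 Compounds were tested at 15 concentrations in three independent runs. Dye-loaded CHRM1-CHO cells were exposed 5 min at room temperature before stimulation by acetylcholine added at 50nM. Intracellular calcium was read kinetically on FDSS for 3 min.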
# [11] = molecular target: Muscarinic acetylcholine receptor M1 (Homo sapiens) (UniProt P11229); experiment: Cholinergic receptor muscarinic 1 (CHRM1) small molecule agonists, cell-based qHTS assay (AID 1963589); further: nearly all actives have a fitted effect of over 35% in size
# Summary of the method: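 Homogeneous fluorescence calcium flux, agonist mode. Human M1-expressing CHO cells; compound dosed at 15 concentrations, three independent runs; signal sampled every 1 sec.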
# [12] = cAMP Responsive Elements (CRE) small molecule agonists, cell-based qHTS assay (AID 1963590)
# Summary of the method: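 HEK 293T cells stably bearing CRE-bla were plated at 2,000 cells per well and rested 18 h. Compounds, positive controls or DMSO were added for 3 h at 37 C. LiveBLAzer B/G substrate was then loaded for 2 h at room temperature.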
# [13] = cAMP Responsive Elements (CRE) small molecule antagonists, cell-based qHTS assay (AID 1963591; active means well fitted inhibition curve with a large enough effect in the signal ratio in the repeat runs, not every such curve was filed as active; the % refers to the signal ratio)
# Summary of the method: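 First, CRE-bla HEK293T cells settled 18 h at 37 C. Next, compound and 0.25 uM final NKH477 were applied for 3 h. Last, LiveBLAzer B/G substrate was loaded for 2 h at room temperature.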
# [14] = molecular target: Beta-2 adrenergic receptor (Homo sapiens) (UniProt P07550); experiment: Adrenergic beta2 receptor (ADRB2) small molecule antagonists, cell-based qHTS assay (AID 1963592); further: series mostly up to about 92 µM; nearly all actives have a fitted effect of over 50% in size
# Beta-2 adrenergic receptor (Homo sapiens), sequence (P07550 whole entry, looked up): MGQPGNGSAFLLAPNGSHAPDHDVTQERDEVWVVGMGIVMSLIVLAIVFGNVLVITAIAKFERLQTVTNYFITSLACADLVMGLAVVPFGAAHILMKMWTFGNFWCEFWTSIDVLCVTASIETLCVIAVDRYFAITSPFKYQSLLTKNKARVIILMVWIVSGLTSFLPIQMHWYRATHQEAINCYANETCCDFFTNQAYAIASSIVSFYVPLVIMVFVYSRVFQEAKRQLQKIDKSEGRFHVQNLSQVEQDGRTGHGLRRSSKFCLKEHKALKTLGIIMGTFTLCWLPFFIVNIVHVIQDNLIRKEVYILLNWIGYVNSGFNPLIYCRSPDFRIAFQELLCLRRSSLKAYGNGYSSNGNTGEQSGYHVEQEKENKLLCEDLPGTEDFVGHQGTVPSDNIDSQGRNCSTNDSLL
# Summary of the method: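 Assay format: CHO-ADRB2 cells, 18-20hr seeding at 37C/5% CO2, then compound plus 1nM isoproterenol agonist mix for 0.5hr RT. Homogeneous time-resolved fluorescence cAMP detection after 1hr, expressed as 665/615 nm ratio.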
# [15] = molecular target: D(2) dopamine receptor (Homo sapiens) (UniProt P14416); experiment: Dopamine D2 receptor (DRD2) small molecule agonists, cell-based qHTS assay (AID 1963594); further: nearly all actives have a fitted effect of over 35% in size; further: potency means the concentration at half of the fitted maximal effect
# D(2) dopamine receptor (Homo sapiens), sequence (P14416 whole entry, looked up): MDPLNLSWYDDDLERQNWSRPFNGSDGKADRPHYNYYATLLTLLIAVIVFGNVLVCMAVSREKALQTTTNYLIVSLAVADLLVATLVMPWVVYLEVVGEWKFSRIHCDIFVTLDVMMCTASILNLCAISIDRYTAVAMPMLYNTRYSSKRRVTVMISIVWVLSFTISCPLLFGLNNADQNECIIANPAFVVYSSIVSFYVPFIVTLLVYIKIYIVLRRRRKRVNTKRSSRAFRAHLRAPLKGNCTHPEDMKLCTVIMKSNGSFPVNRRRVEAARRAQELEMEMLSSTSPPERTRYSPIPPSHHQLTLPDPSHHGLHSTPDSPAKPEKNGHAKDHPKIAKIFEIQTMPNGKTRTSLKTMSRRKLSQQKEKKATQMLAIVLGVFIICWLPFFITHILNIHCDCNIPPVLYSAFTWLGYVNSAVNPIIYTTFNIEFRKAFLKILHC
# Summary of the method: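 HEK293 cells stably expressing human DRD2, pre-treated with PDE inhibitor Ro20-1724 (0.1 mM final) and compound 10 min at room temperature, then stimulated with NKH477 (200nM […]) for 30 min. cAMP read by HTRF (665/620 nm).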
# [16] = molecular target: D(2) dopamine receptor (Homo sapiens) (UniProt P14416); experiment: Dopamine D2 receptor (DRD2) small molecule antagonists, cell-based qHTS assay (AID 1963595; active means well fitted inhibition curve with a large enough effect in the signal ratio in the repeat runs, with a control signal flat; the % refers to the signal ratio; further: potency means the concentration at half of the fitted maximal effect)
# Summary of the method: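 Stable D2 receptor HEK293 line, 24 h after seeding. Compound preincubated 10 min, then quinpirole (12 nM) with forskolin analogue NKH477 (200 nM), 30 min, room temperature. Detection by time-resolved FRET of cAMP.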
# [17] = p53 small molecule agonists, cell-based qHTS assay: qHTS cell viability counter screen (AID 1963581); further: nearly all actives have a fitted effect of over 45% in size
# Summary of the method: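 ATP content measured by luminescence in HCT-116 p53RE-bla cells treated 16 h at 37 C, same wells as the reporter screen.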
# [18] = p53 small molecule agonists, cell-based qHTS assay (AID 1963582; active means well fitted activation curve with a large enough effect in the signal ratio in the repeat runs, not every such curve was filed as active; the % refers to the signal ratio)
# Summary of the method: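 16 h compound exposure (37 C) of p53 response element–bla cells, preceded by 5 h recovery at 37 C/5% CO2; read-out via LiveBLAzer B/G FRET substrate, 2 h RT, fluorescence intensity.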
# [19] = molecular target: 5-hydroxytryptamine receptor 2A (Homo sapiens) (UniProt P28223); experiment: 5-hydroxytryptamine receptor 2A (HTR2A) small molecule antagonists, cell-based qHTS assay (AID 1963586); further: nearly all actives have a fitted effect of over 45% in size
# Summary of the method: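 CHO cells stably expressing human HTR2A were plated for 18 h at 37 C, then loaded with calcium dye for 1 h. Compounds were preincubated 5 min at room temperature before DOI (4 nM solution) was added. Kinetic fluorescence was read for 3 min.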
# [20] = molecular target: Beta-2 adrenergic receptor (Homo sapiens) (UniProt P07550); experiment: Adrenergic beta2 receptor (ADRB2) small molecule agonists, cell-based qHTS assay (AID 1963593);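 further: CHO cells stably overexpressing human ADRB2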
# Summary of the method: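 CHO cells stably over-expressing ADRB2 were plated overnight at 37C, then dosed with compounds plus a stimulation mix containing 100uM IBMX and 25uM Ro-20-1724 for 0.5hr at room temperature. cAMP was measured by HTRF competition, 1hr.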
structure (smiles),measurement,setting,value
CC(Cl)C(Cl)Cl (stereo unspecified),Potency,[1],inactive
same,Potency,[2],inactive
same,Potency,[3],inactive
same,outcome,[4],inactive
same,outcome,[5],inactive
same,Potency,[6],inactive
same,Potency,[7],inactive
same,Potency,[8],inactive
same,Potency,[9],inactive
same,Potency,[10],inactive
same,Potency,[11],inactive
same,Potency,[12],inactive
same,Potency,[13],inactive
same,Potency,[14],inactive
same,Potency,[15],inactive
same,Potency,[16],inactive
CCCCCCCCCCCCCCCCCl,"activity change, negative = cytotoxicity",[1],-5.35% [at 19 µM]
same,"activity, positive = activation",[2],-7.33% [at 19 µM]
same,activity change,[3],"0.762% [at 11.8 µM, hits give high values]"
same,activation,[4],2.27% [at 15.8 µM]
same,activation,[5],0.033% [at 11.8 µM]
same,activation,[6],1.18% [at 13.5 µM]
same,activation,[7],0.0918% [at 13.6 µM]
same,"activity change, negative = cytotoxicity",[8],0.42% [at 13.5 µM]
same,"activity change, negative = cytotoxicity",[17],-1.41% [at 13.5 µM]
same,activation,[18],0.101% [at 13.5 µM]
same,"activity, negative = inhibition",[19],12.6% [at 12.7 µM]
same,activation,[9],-4.65% [at 15.9 µM]
same,"activity, negative = inhibition",[10],-6.96% [at 12.6 µM]
same,activation,[11],-0.468% [at 15.8 µM]
same,activation,[12],-1.81% [at 19 µM]
same,"activity change, negative = inhibition",[13],-10.5% [at 18.9 µM]
same,"activity change, negative = inhibition",[14],-9.7% [at 19 µM]
same,Potency,[20],inactive
same,activation,[15],-1.48% [at 19 µM]
same,"activity change, negative = inhibition",[16],2.16% [at 18.9 µM]
Nc1ccc(Cl)cc1[N+](=O)[O-],Potency,[1],inactive
same,Potency,[2],inactive
same,Potency,[3],inactive
same,outcome,[4],inactive
same,outcome,[5],inactive
same,Potency,[6],inactive
same,Potency,[7],inactive
same,Potency,[8],inactive
same,Potency,[17],inactive
same,Potency,[18],inactive
same,Potency,[19],inactive
same,Potency,[9],inactive
same,Potency,[10],inactive
same,Potency,[11],inactive
same,Potency,[12],inactive
same,Potency,[13],inactive
same,Potency,[14],inactive
same,Potency,[15],inactive
same,Potency,[16],inactive
CN1CCN(CCCN2c3ccccc3Sc3ccc(C(F)(F)F)cc32)CC1,Potency,[1],29.8 µM (active)
same,Potency,[2],inactive
same,Potency,[3],inactive
same,outcome,[4],inactive
same,outcome,[5],inactive
same,Potency,[6],inactive
same,Potency,[7],inactive
same,Potency,[8],inactive
same,Potency,[20],inactive
same,Potency,[15],inactive
same,Potency,[16],0.0298 µM (active)
O=C(O)Cc1sc(-c2ccccc2)nc1-c1ccc(Cl)cc1,Potency,[1],inactive
same,Potency,[2],inactive
same,Potency,[3],inactive
same,outcome,[4],inactive
same,outcome,[5],inactive
same,Potency,[6],inactive
same,Potency,[7],inactive
same,Potency,[8],inactive
same,Potency,[19],inactive
same,Potency,[9],inactive
same,Potency,[11],inactive
same,Potency,[14],inactive
same,Potency,[20],inactive
same,Potency,[16],inactive
CC(CCc1ccccc1)NCC(O)c1ccc(O)c(C(N)=O)c1 (stereo unspecified),Potency,[1],inactive
same,Potency,[2],inactive
same,Potency,[3],inactive
same,outcome,[4],inactive
same,outcome,[5],inactive
same,Potency,[6],inactive
same,Potency,[7],inactive
same,Potency,[8],inactive
same,Potency,[12],inactive
same,Potency,[13],inactive
same,Potency,[15],3.31 µM (active)
same,Potency,[16],inactive
Nc1c(N=Nc2ccc(-c3ccc(N=Nc4cc(S(=O)(=O)O)c5ccccc5c4N)cc3)cc2)cc(S(=O)(=O)O)c2ccccc12,Potency,[1],30.6 µM (active)
same,Potency,[2],inactive
same,Potency,[3],inactive
same,outcome,[4],inactive
same,outcome,[5],inactive
same,Potency,[6],inactive
same,Potency,[7],inactive
same,Potency,[8],inactive
same,Potency,[19],inactive
same,Potency,[10],inactive
same,Potency,[11],inactive
same,Potency,[12],inactive
same,Potency,[13],inactive
CCCCCCCC(=O)OCC,Potency,[1],inactive
same,Potency,[2],inactive
same,Potency,[3],inactive
same,outcome,[4],inactive
same,outcome,[5],inactive
same,Potency,[6],inactive
same,Potency,[7],inactive
same,Potency,[8],inactive
same,Potency,[17],inactive
same,Potency,[18],inactive
same,Potency,[19],inactive
same,Potency,[9],inactive
same,Potency,[10],inactive
same,Potency,[11],inactive
same,Potency,[12],inactive
same,Potency,[13],inactive
same,Potency,[14],inactive
same,Potency,[15],inactive
same,Potency,[16],inactive
CN(C)CCCN1c2ccccc2Sc2ccccc21,Potency,[1],inactive
same,Potency,[2],inactive
same,Potency,[3],inactive
same,outcome,[4],inactive
same,outcome,[5],inactive
same,Potency,[6],inactive
same,Potency,[7],inactive
same,Potency,[8],inactive
same,Potency,[12],inactive
same,Potency,[13],inactive
same,Potency,[15],inactive
same,Potency,[16],29.8 µM (active)
